Laboratory results: PubChem BioAssay (Tox21)
Results filed as inconclusive are left out. The source made the active and inactive calls. Unless noted, calls come from the whole dose curve; as a rule, active = well fitted curve in the direction sought with a large enough effect in the repeat runs; inconclusive = weak or mixed curves; inactive = no such curve, though single readings can be large; an effect the other way counts as inactive or inconclusive.

What was measured:
[1] = A CellTox Green Cytotoxicity Assay to monitor cytotoxicity in HepG2 cells - 0 hour (AID 1224882); conditions: CellTox Green fluorescence; series mostly up to 76.8 µM; note: nearly all actives have a fitted effect of over 35% in size
Summary of the method: (§1)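 HepG2 cells, 600/well, preincubated 5 h with CellTox Green dye, then exposed to Tox21 compounds in DMSO at 37 C for up to 40 h. Dead-cell DNA fluorescence read at the indicated time point.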

[2] = A CellTox Green Cytotoxicity Assay to monitor cytotoxicity in HEK293 cells - 8 hour (AID 1224884); conditions: CellTox Green fluorescence; series mostly up to 76.8 µM; note: nearly all actives have a fitted effect of over 35% in size
Summary of the method: (§2)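 HEK293 cells, 600/well, were preincubated 5 hours and then exposed to compounds at 37 C for up to 40 hours. A cell-impermeant cyanine dye staining dead-cell DNA was read by fluorescence at 0, 8, 16, 24, 32 and 40 h time points.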

[3] = qHTS RealTime-Glo MT Cell Viability Assay in HEK293 cells - 24 hour (AID 1224886); conditions: RealTime-Glo luminescence; series mostly up to 76.8 µM; note: top concentration of the series differs between compounds; nearly all actives have a fitted effect of over 50% in size
Summary of the method: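 Assay medium contained NanoLuc luciferase plus cell-permeant prosubstrate, added with HEK293 cells at 600 cells/well. After 5 h at 37 C/5% CO2 compounds were added; plates stayed at 37 C for 40 h with serial luminescence reads.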

[4] = qHTS RealTime-Glo MT Cell Viability Assay in HEK293 cells - 8 hour (AID 1224887); conditions: RealTime-Glo luminescence; series mostly up to 76.8 µM; note: top concentration of the series differs between compounds; nearly all actives have a fitted effect of over 50% in size
Summary of the method: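 600 cells/well were plated with the nonlytic NanoLuc/prosubstrate reagent, pre-incubated 5 h, then given 23 nL of compound in DMSO. Incubation at 37 C for 40 h, with luminescence from viable-cell-reduced substrate read repeatedly from 0 h.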

[5] = A CellTox Green Cytotoxicity Assay to monitor cytotoxicity in HEK293 cells - 16 hour (AID 1224888); conditions: CellTox Green fluorescence, hits give high values; series mostly up to 76.8 µM; note: nearly all actives have a fitted effect of over 35% in size
Summary of the method: as §2

[6] = qHTS RealTime-Glo MT Cell Viability Assay in HepG2 cells - 0 hour (AID 1224889); conditions: RealTime-Glo luminescence; series mostly up to 76.8 µM; note: nearly all actives have a fitted effect of over 50% in size
Summary of the method: (§3)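 qHTS, HepG2, 600 cells/well, RealTime-Glo (NanoLuc + prosubstrate) added with cells; 5 h preincubation; DMSO compound addition; 37 C; luminescence at 0/8/16/24/32/40 h.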

[7] = A CellTox Green Cytotoxicity Assay to monitor cytotoxicity in HepG2 cells - 8 hour (AID 1224890); conditions: CellTox Green fluorescence; series mostly up to 76.8 µM; note: nearly all actives have a fitted effect of over 45% in size
Summary of the method: as §1

[8] = qHTS assay to identify small molecule antagonists of the estrogen receptor alpha (ER-alpha) signaling pathway using the BG1 cell line in the presence of 0.1 nM 17-beta-estradiol - cell viability counter screen (AID 1259241); conditions: VM7Luc4E2 (BG1) viability, CellTiter-Fluor protease, 22 h, 0.1 nM estradiol agonist added; series mostly up to 92.4 µM; note: nearly all actives have a fitted effect of over 40% in size
Summary of the method: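 Measures cytotoxicity alongside the ER-alpha antagonist readout: VM7Luc4E2 cells, charcoal-stripped serum, 0.1 nM 17beta-estradiol final, 22 hr compound incubation at 37C, CellTiter-Fluor fluorescence.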

[9] = qHTS assay to identify small molecule antagonists of the androgen receptor (AR) signaling pathway using the MDA cell line in the presence of 0.5 nM R1881 - cell viability counter screen (AID 1259242); conditions: MDA-kb2 viability, CellTiter-Fluor protease fluorescence, 16 h; series mostly up to 92.4 µM; note: nearly all actives have a fitted effect of over 45% in size
Summary of the method: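 MDA-kb2 cells (MMTV-luciferase, AR/GR responsive) were treated with compounds plus 0.5 nM R1881 (final) for 16 hr at 37C, 0% CO2. Viability was then read in the same wells as live-cell protease fluorescence (CellTiter-Fluor, 30 min).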

[10] = target: Estrogen receptor (Homo sapiens) (UniProt P03372); assay: qHTS assay to identify small molecule antagonists of the estrogen receptor alpha (ER-alpha) signaling pathway using the BG1 cell line in the presence of 0.1 nM 17-beta-estradiol (AID 1259244); conditions: VM7Luc4E2 (BG1) ERE-luciferase, antagonist mode, 0.1 nM E2, 22 h; series mostly up to 92.4 µM; note: nearly all actives have a fitted effect of over 50% in size
Estrogen receptor (Homo sapiens), sequence (P03372 whole entry, looked up): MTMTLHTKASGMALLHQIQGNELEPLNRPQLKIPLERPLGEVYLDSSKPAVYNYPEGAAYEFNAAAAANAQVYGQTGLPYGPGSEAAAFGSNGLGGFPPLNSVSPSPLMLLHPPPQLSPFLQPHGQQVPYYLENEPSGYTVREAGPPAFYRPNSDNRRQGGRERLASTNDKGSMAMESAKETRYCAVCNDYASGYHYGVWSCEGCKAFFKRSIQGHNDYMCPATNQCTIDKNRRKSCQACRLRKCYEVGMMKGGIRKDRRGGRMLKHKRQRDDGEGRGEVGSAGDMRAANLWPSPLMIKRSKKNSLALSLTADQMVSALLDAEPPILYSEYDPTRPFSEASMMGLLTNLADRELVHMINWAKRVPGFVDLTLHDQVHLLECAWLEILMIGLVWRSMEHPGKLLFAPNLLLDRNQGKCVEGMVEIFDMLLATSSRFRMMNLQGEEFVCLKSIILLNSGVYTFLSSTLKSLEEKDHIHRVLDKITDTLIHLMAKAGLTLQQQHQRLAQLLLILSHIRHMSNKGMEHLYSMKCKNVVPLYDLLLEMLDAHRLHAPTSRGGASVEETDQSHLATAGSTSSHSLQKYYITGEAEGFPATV
Summary of the method: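 VM7Luc4E2 cells (endogenous full-length ER-alpha, 4×ERE-luciferase), kept 5 days in phenol red-free, charcoal-stripped FBS medium; 4,000 cells/well. Compounds added with 0.1 nM (final) 17beta-estradiol, 22 hr at 37C; luminescence read with ONE-Glo after 30 min.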

[11] = qHTS assay to identify small molecule HDAC inhibitors (AID 1259364); conditions: HCT-116 HDAC-Glo I/II luminescence, 2 h; series mostly up to 92.4 µM; note: top concentration of the series differs between compounds; nearly all actives have a fitted effect of over 45% in size
Summary of the method: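 Wild-type HCT-116 cells, plated overnight at 37 C, exposed to compounds 2 hr at 37 C; luminogenic HDAC-Glo substrate then added 30 min at room temperature. Luminescence reports relative endogenous class I/II HDAC activity.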

[12] = qHTS assay to identify small molecule HDAC inhibitors - cell viability counter screen (AID 1259365); conditions: HCT-116 viability, CellTiter-Glo ATP luminescence, 2 h; series mostly up to 92.4 µM; note: nearly all actives have a fitted effect of over 50% in size
Summary of the method: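 Following a 2hr exposure of overnight-plated wild-type HCT-116 cells to DMSO-delivered compounds, CellTiter-Glo was added and luminescence recorded after 30min at room temperature.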

[13] = qHTS assay to identify small molecule agonists of the sonic hedgehog signaling (Shh) pathway - cell viability counter screen (AID 1259366); conditions: NIH/3T3 Gli1-Luc viability, CellTiter-Fluor, 24 h; series mostly up to 92.4 µM; note: nearly all actives have a fitted effect of over 50% in size
Summary of the method: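 After a 4hr attachment at 37C, NIH/3T3 cells bearing an integrated Gli1-driven luciferase reporter were dosed with compounds. Treatment lasted 24hr, with the final hour including CellTiter-Fluor for a fluorescence viability measurement.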

[14] = qHTS assay to identify small molecule antagonists of the sonic hedgehog signaling (Shh) pathway - cell viability counter screen (AID 1259367); conditions: NIH/3T3 Gli1-Luc viability, CellTiter-Fluor, 24 h; series mostly up to 92.4 µM; note: nearly all actives have a fitted effect of over 55% in size
Summary of the method: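 After a 4 hr settling period, 3T3 Gli1-Luc cells were treated with DMSO-dissolved chemicals and conditioned medium, kept 24 hr at 37C in 5% CO2, and assayed for viability by CellTiter-Fluor fluorescence following 1 hr reagent incubation.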

[15] = qHTS assay to identify small molecule agonists of the sonic hedgehog signaling (Shh) pathway (AID 1259368; calls by dose curve;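 note: NIH/3T3-derived 3T3Gli1-Luc cells carrying a stable Gli1-driven firefly luciferase reporter; nearly all actives have a fitted effect of over 15% in size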); conditions: NIH/3T3 Gli1-Luc reporter, luciferase, 24 h, hits give high values; series mostly up to 92.4 µM
Summary of the method: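 NIH/3T3-derived 3T3Gli1-Luc cells with stably integrated Gli1-driven firefly luciferase, 2,000 cells/well, compounds added after 4 hr. Incubated 24 hr at 37C, 5% CO2; luminescence read after 30 min with luciferase reagent at room temperature.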

[16] = qHTS assay to identify small molecule phospholipidosis (PLD) inducers (AID 1259344; active = well fitted curve in the direction sought with a large enough effect; an effect the other way counts as inactive or inconclusive); conditions: HepG2 phospholipidosis, LipidTOX Red imaging, 24 h; series mostly up to 38.3 µM
Summary of the method: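 HepG2 cells grown on collagen I take up LipidTOX Red while exposed to compound for 24 h; after fixation they are imaged at 20x and pit metrics are extracted.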

[17] = qHTS assay to identify small molecule antagonists of the sonic hedgehog signaling (Shh) pathway (AID 1259369; calls by dose curve; note: nearly all actives have a fitted effect of over 45% in size); conditions: NIH/3T3 Gli1-Luc reporter, Shh antagonist, luminescence 24 h; series mostly up to 92.4 µM
Summary of the method: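 NIH/3T3-derived Gli1-Luc reporter cells plated 4 h, dosed with compound, then stimulated with conditioned medium for 24 h at 37 C. Firefly luciferase luminescence read after 30 min with detection reagent at room temperature.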

[18] = A CellTox Green Cytotoxicity Assay to monitor cytotoxicity in HepG2 cells - 32 hour (AID 1224883); conditions: CellTox Green fluorescence; series mostly up to 76.8 µM; note: nearly all actives have a fitted effect of over 50% in size
Summary of the method: as §1

[19] = qHTS RealTime-Glo MT Cell Viability Assay in HepG2 cells - 16 hour (AID 1224885); conditions: RealTime-Glo luminescence; series mostly up to 76.8 µM; note: nearly all actives have a fitted effect of over 50% in size
Summary of the method: as §3
% is set by controls: 0 for no effect and ±100 for the full control effect.

CCCCOC(=O)CCC(C)=O
inactive: Potency [1] | outcome [2] | Potency [3] | Potency [4] | outcome [5] | Potency [6] | outcome [7] | outcome [8] | outcome [9] | outcome [10] | Potency [11] | outcome [12] | Potency [13] | Potency [14] | outcome [15]

CCN[C@@H]1C[C@H](N)[C@@H](OC2OC(CN)=CCC2N)[C@H](O)[C@H]1O[C@H]1OC[C@](C)(O)[C@H](NC)[C@H]1O (some centres undefined)
inactive: cytotoxicity [1] 3.46% [at 0.29 µM] | cytotoxicity increase [2] -0.876% [at 0.29 µM] | activity change, negative = cytotoxicity [3] 3.34% [at 0.29 µM] | activity change, negative = cytotoxicity [4] 0.47% [at 0.29 µM] | activity change [5] 1.26% [at 0.29 µM] | activity change, negative = cytotoxicity [6] 0.414% [at 0.29 µM] | cytotoxicity increase [7] 3.81% [at 0.29 µM] | activity change, negative = cytotoxicity [8] 0.862% [at 0.349 µM] | viability change, negative = cytotoxic [9] 0.329% [at 0.349 µM] | outcome [16] | activity change, negative = inhibition [11] 3.34% [at 0.349 µM] | activity change, negative = cytotoxicity [12] 1.54% [at 0.349 µM] | viability change, negative = cytotoxic [13] -1.56% [at 0.349 µM] | viability change, negative = cytotoxic [14] 0.171% [at 0.349 µM] | activity change [15] 0.0974% [at 0.349 µM] | activity change, negative = inhibition [17] 2.07% [at 0.349 µM]

NC(=O)N[C@@H](CCC(=O)O)C(=O)O
inactive: Potency [18] | outcome [2] | outcome [19] | Potency [3] | Potency [4] | outcome [5] | outcome [7] | outcome [8] | outcome [9] | outcome [16] | Potency [11] | outcome [12] | Potency [13] | Potency [14] | outcome [15] | Potency [17]

CC1=C(C/C=C(\C)CCC[C@H](C)CCC[C@H](C)CCCC(C)C)C(=O)c2ccccc2C1=O
inactive: Potency [1] | outcome [2] | outcome [19] | Potency [4] | outcome [5] | Potency [6] | outcome [7] | outcome [8] | outcome [9] | outcome [16] | Potency [11] | outcome [12] | Potency [13] | Potency [14] | outcome [15]

CC[N+](CC)(CC(=O)Nc1c(C)cccc1C)Cc1ccccc1 (tested in a mixture with another compound)
inactive: Potency [1] | outcome [2] | outcome [19] | Potency [3] | Potency [4] | outcome [5] | Potency [6] | outcome [7] | outcome [8] | outcome [9] | Potency [11] | outcome [12] | Potency [13] | Potency [14] | outcome [15]

C=COCC1CCC(COC=C)CC1 (centres undefined)
inactive: Potency [1] | outcome [2] | outcome [19] | Potency [3] | outcome [5] | Potency [6] | outcome [7] | outcome [8] | outcome [9] | outcome [10] | Potency [11] | outcome [12] | Potency [13] | Potency [14] | outcome [15] | Potency [17]

CCC(C)(CCCC(C)C)OC(C)=O (centres undefined)
inactive: Potency [1] | outcome [2] | outcome [19] | Potency [3] | Potency [4] | outcome [5] | outcome [7] | outcome [8] | outcome [9] | outcome [10] | Potency [11] | outcome [12] | Potency [13] | Potency [14] | outcome [15] | Potency [17]
